Measured values reported in PubChem BioAssay.
Unmarked numbers belong to inactive results. The rule behind the calls is not given here.

What follows are compounds tested against Pantothenate synthetase (Mycobacterium tuberculosis (strain ATCC 25618 / H37Rv)) (UniProt P9WIL5) (assay: Recombinant Mtb pantothenate synthetase (PanC) inhibitors, coupled enzyme, confirmatory (AID 375;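 note: 0% = full reaction with vehicle and 100% = no enzyme background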)). Conditions: coupled enzyme assay; at 10 µM, active compounds read high.
Pantothenate synthetase (Mycobacterium tuberculosis (strain ATCC 25618 / H37Rv)), sequence (P9WIL5 whole entry, looked up): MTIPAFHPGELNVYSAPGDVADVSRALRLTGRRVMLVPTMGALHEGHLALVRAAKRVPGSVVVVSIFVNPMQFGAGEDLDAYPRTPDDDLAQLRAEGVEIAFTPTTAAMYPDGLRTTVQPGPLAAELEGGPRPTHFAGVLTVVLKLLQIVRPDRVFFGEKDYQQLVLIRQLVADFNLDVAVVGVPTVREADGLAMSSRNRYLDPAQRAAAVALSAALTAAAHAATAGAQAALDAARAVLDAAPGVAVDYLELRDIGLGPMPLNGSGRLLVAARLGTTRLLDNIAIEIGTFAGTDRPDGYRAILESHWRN

Row | SMILES | inhibition [%]
1 | Cc1nnc(SCC(=O)N2CCC(C(=O)Nc3nccs3)CC2)n1Cc1ccccc1 | 0
2 | CC(OC(=O)C1CC=CCC1C(N)=O)C(Cl)=C(Cl)Cl (stereo not given) | 0
3 | COC(=O)c1cccc(NC(=O)CN2CCN(Cc3ccccc3)CC2)c1 | 2
4 | O=C(COc1ccc(S(=O)(=O)NC2CCCCC2)cc1)NCc1ccccn1 | 0
5 | COc1ccc(C2=CC(=O)OC3(CCCCC3)O2)cc1 | 0
6 | COc1cc2c(cc1OC)C(C)N(C(=O)c1cc3n(n1)C(C(F)(F)F)CC(c1ccco1)N3)CC2 (stereo not given) | 6
7 | Cc1cccc(N2CCN(S(=O)(=O)c3ccc4c(c3)CCC(=O)N4)CC2C)c1 (stereo not given) | 6
8 | O=C(OCC(=O)N1CCCCCC1)c1cccs1 | 0
9 | Cn1ccnc1SCC(=O)Nc1ccc2ccccc2c1 | 2
10 | CC1(C)OC(=O)C(=CNc2ccccc2)C(=O)O1 | 4
11 | O=C(c1ccccc1Br)N1CCN(c2ccccc2)CC1 | 8
12 | O=C(C1CC1(c1ccccc1)c1ccccc1)N1CCOCC1 (stereo not given) | 0
13 | COc1ccc(OCC(=O)Nc2ccc(N3CCOCC3)c(Cl)c2)cc1 | 0
14 | O=c1oc(-c2ccco2)nc2ccccc12 | 2
15 | CCOc1ccccc1Nc1ncnc2ccccc12 | 6
16 | COc1ccc(NC(=O)N2CCC(c3nc(-c4cccs4)no3)CC2)cc1 | 0
17 | O=C(Nc1ccc2c(c1)OCCO2)NC1CCCCC1 | 0
18 | Cc1ccccc1S(=O)(=O)Cc1ccc(C(=O)NCc2cccnc2)o1 | 0
19 | Nc1nnc(C(=O)c2ccccc2N)s1 | 0
20 | c1ccc(-c2nnc(OCCN3CCOCC3)c3ccccc23)cc1 | 0

Row | SMILES | inhibition [%]
21 | NC(=O)C1CCN(C(=S)c2cccs2)CC1 | 0
22 | CCOC(=O)c1ccc(NC(=O)NC(C)C2CCCO2)cc1 (stereo not given) | 0
23 | COC(=O)C1CCN(C(=O)CSc2nnc(-c3ccncc3)o2)CC1 | 0
24 | COCCN1CCN(c2c(C)c(C)nc3cc(-c4cccc(OC)c4)nn23)CC1 | 0
25 | COC(=O)CN(c1nc(C)c(Cl)c(OC)n1)S(=O)(=O)c1ccc(C)cc1 | 0
26 | Fc1ccc(NCc2nnc(SCc3nnc(-c4ccccc4)o3)n2CC2CCCO2)cc1 (stereo not given) | 0
27 | O=C(O)CCc1ccc(-c2cccs2)o1 | 6
28 | O=C(Nc1cccc(Cl)c1)N1CCN(Cc2ccccc2)CC1 | 5
29 | Cc1ccc2nc(C(F)(F)F)c(C#N)c(N)c2c1 | 7
30 | O=C(CSc1nnc(-c2c[nH]c3ccccc23)o1)N(Cc1ccccc1)c1ccc(F)cc1 | 0
31 | O=C(CCn1c(=O)oc2ccccc21)NCc1ccco1 | 1
32 | CC1CCN(CCc2nc3cc(NS(=O)(=O)c4ccc(F)cc4)ccc3n2C)CC1 | 5
33 | COc1ccc(C(=O)NCc2nnc(SC)n2C2CCCCC2)cc1 | 2
34 | COc1ccc(/C=C/C(=O)Nc2ccccc2C(=O)O)cc1OC | 0
35 | O=C(c1ccc(NS(=O)(=O)c2cccs2)cc1)N1CCCCC1 | 0
36 | Nn1c(SCC(=O)Nc2ccccc2)nnc1-c1cccnc1 | 0
37 | Clc1ccc2nc(N3CCCCC3)[nH]c2c1 | 3
38 | COc1ccc2c(c1)[nH]c1c(=O)n(CC3CCCO3)cnc12 (stereo not given) | 1
39 | CCCS(=O)(=O)N1CCCC(C(=O)NC2CCCC(C)C2C)C1 (stereo not given) | 0
40 | Cc1ccc(C2C(C#N)=C(N)Oc3cc4c(cc32)OCO4)cc1 (stereo not given) | 8
